High-throughput results from PubChem BioAssay.
This is a sample that favours compounds with a hit; in the whole collection about 11% have one here.
Pf growth 48h – inhibits P. falciparum growth in the first generation, 48 h | P. falciparum luciferase growth in erythrocytes, 48 h | AID 504832 | Potency, µM (highest dose often 28.7 µM), hits mostly inhibitors | actives 5.9% (n = 310,000)
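Growth was read as firefly luciferase luminescence after a 48 h, 37 C, 5% CO2 exposure of compounds to reporter-bearing P. falciparum cultures (0.1% parasitemia, 2% hematocrit final) in Albumax-supplemented RPMI 1640.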
Sm TGR inh – S. mansoni TGR enzyme inhibition | Q962Y6 | purified TGR, DTNB reduction, TNB absorbance 405 nm | Potency, µM (series often up to 114 µM), actives largely listed as inhibitors | actives 3% (n = 360,000); further: nearly all actives have a fitted effect of over 60% in size
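Kinetic colorimetric format: TGR-catalysed, NADPH-driven DTNB reduction monitored via TNB absorbance. Enzyme dispensed at 20 nM; compound exposure 15 min at room temperature before reaction start.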
Pf growth 96h – P. falciparum growth inhibition at 96 hours. P. falciparum luciferase reporter growth, 96 h. Potency, µM (doses to about 28.7 µM), usual class: inhibitors. actives 6.9% (n = 320,000)
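Cell-based qHTS: luciferase-tagged P. falciparum in erythrocytes (2% hematocrit, 0.05% parasitemia final) incubated with compounds for 96 hours, 37 C, 5% CO2; luciferase detection reagent then added and luminescence measured.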
AMA1-RON2 inh – AMA1-RON2 (P. falciparum) interaction inhibition | AlphaScreen AMA1-biotinylated RON2 peptide binding | Potency, µM (top dose mostly 58.2 µM), hits mostly inhibitors | actives 0.2% (n = 360,000); further: nearly all actives have a fitted effect of over 45% in size
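AMA1 (3D7) with his tag at 25 nM final met compounds first, then biotinylated RON2 peptide at 25 nM; detection used donor plus acceptor beads, 10 µg/mL apiece, read by AlphaScreen after 30 min at room temperature.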
NS1 function inh – inhibitors of influenza NS1 protein function; Potency, µM (series often up to 46.1 µM); actives 0.4% (n = 270,000); AID 2326; calls by dose curve; further: actives are rising curves; nearly all actives have a fitted effect of over 50% in size
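Growth recovery, yeast-based: influenza A NS1 expressed in S. cerevisiae causes slow growth, and suppressors are detected by OD600. The parent strain without NS1 is used as positive control.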
Numbers stand for hits; - = inactive; ? = inconclusive; . = no result given; [ ] = remark or other dose. Unless noted, the call rests on the fitted dose curve; in most records, active means well fitted curve in the direction sought with a large enough effect; inconclusive means small, poorly fitted or top-dose-only effect, or another doubt; inactive means no such curve, though single readings can be large; an effect the other way counts as inactive or inconclusive.

SMILES | Pf growth 48h | Sm TGR inh | Pf growth 96h | AMA1-RON2 inh | NS1 function inh
Nc1nc(CN2CCCCCC2)nc(Nc2ccccc2)n1 | - | - | ? | - | -
O=C(NCc1ccco1)c1c(F)c(F)c(F)c(C(=O)NCc2ccco2)c1F | - | 44.7µM | - | - | -
O=C(CN1C(=O)/C(=C/c2ccc(F)cc2)SC1=S)N1CCN(CCc2ccccn2)CC1 | - | - | 15µM | - | -
COc1ccc(-c2[nH]ncc2-c2ccc3c(c2)OCCO3)c(O)c1 | ? | - | - | - | -
O=C(N/N=C/c1nn(-c2ccccc2)cc1-c1ccc(Cl)cc1)c1ccncc1 | 2.1µM | - | ? | . | -
CCOc1ccc(-c2nn(-c3ccccc3)cc2/C=C(\C#N)S(=O)(=O)c2ccccc2)cc1C | ? | - | - | - | -
O=C(C1Cc2ccccc2CN1S(=O)(=O)c1ccc(F)cc1)N1CCCCC1 (stereo unspecified) | - | - | . | - | -
CCOC(=O)c1c(C)oc2ccc(O)c(CN3CCCCC3)c12 | 12µM | - | - | - | -
CS(=O)(=O)N(CC(=O)N1CCCC1)c1ccc(Cl)cc1Cl | - | - | - | - | -
CC(C)c1ccc(Nc2c(-c3ccc(N(C)C)cc3)nc3cnccn23)cc1 | . | - | . | . | .
CCN=C1SC(C(=O)Nc2cccc(C(=O)O)c2)CC(=O)N1CC (stereo unspecified) | - | ? | 13.1µM | - | -
CCOc1cc(CN2CCN(Cc3ccc(C)o3)C(CCO)C2)ccc1OC (stereo unspecified) | - | . | ? | - | -
COc1ccc2nc(C)cc(SCC(=O)N/N=C/c3ccc(O)cc3O)c2c1 | ? | - | - | - | -
CC(C)(C)c1ccc(C(=O)c2c[nH]c(C(=O)NCc3cccnc3)c2)cc1 | 8.3µM | - | 5.2µM | - | -
Cc1onc(-c2c(F)cccc2Cl)c1C(=O)OCC(=O)NC(c1ccccc1)c1ccccc1 | 11.7µM | - | . | - | -
CC(=O)Nc1ccc(S(=O)(=O)N(Cc2ccco2)CC2CCCO2)cc1 (stereo unspecified) | - | 25.1µM | - | - | -
CC1CCCN(Cc2nc(Cc3ccccc3Cl)no2)C1 (stereo unspecified) | - | - | ? | - | -
CCCCN(C)C(=O)c1ccc2c(c1)S(=O)(=O)c1ccccc1C2=O | - | - | ? | - | -
Cn1c(=O)c2c(nc(SCC(=O)Nc3ccccc3F)n2Cc2ccc(Cl)cc2)n(C)c1=O | . | - | . | . | .
Cc1cccc(-c2c3c(=O)n(C)c(=O)n(C)c3cn2CC2CCCO2)c1 (stereo unspecified) | - | 35.5µM | -[5.75 µM] | - | -
Cc1ccc(CNC(=O)CSc2c3c(nc4cc(Cl)ccc24)CCCC3)o1 | 14.7µM | 8.91µM | - | - | -
CSc1ncccc1C(=O)OCC(=O)NC12CC3CC(CC(C3)C1)C2 | . | . | . | - | .
Cc1cc(C(=O)COC(=O)c2ccc([N+](=O)[O-])o2)c(C)n1CC1CCCO1 (stereo unspecified) | - | 35µM | - | - | -
Cc1ccc(-c2c(C(=O)N/N=C/c3cccs3)nnn2-c2nonc2N)cc1 | ? | - | 1.2µM | - | -
COc1ccc(NS(=O)(=O)c2ccc(OC)c(N(C)S(=O)(=O)c3ccc(Cl)cc3)c2)cc1 | 12µM | - | 3.7µM | - | -
SMILES | Pf growth 48h | Sm TGR inh | Pf growth 96h | AMA1-RON2 inh | NS1 function inh
CCOC(=O)C1=C(C)OC(N)=C(C#N)C1c1cc2c(cc1Br)OCO2 (stereo unspecified) | - | - | - | ? | -
CC(CCc1ccccc1)NS(=O)(=O)c1ccccc1F (stereo unspecified) | - | - | - | - | -
CCN(CC(=O)Nc1ccc(NC(C)=O)cc1)C(=O)c1ccc(COc2ccc(C(C)(C)C)cc2)cc1 | . | . | . | - | .
COC(=O)c1cc(NS(=O)(=O)c2ccc(N3CCOCC3)c(N)c2)cc(C(=O)OC)c1 | ? | - | 4.1µM | - | ?
O=C(Nc1ccncc1)c1cc(-c2cccc(Br)c2)nc2ccccc12 | 0.93µM | - | 0.83µM | - | .
COc1ccc(OC)c(NC(=O)CCN2CCN(Cc3ccccc3)CC2)c1 | 13µM | - | - | - | -
CN(C)CCCN1C(=O)C(=O)/C(=C(/O)c2ccc3c(c2)OCCO3)C1c1ccccn1 (stereo unspecified) | . | . | . | . | -
CCC1C/C(=C/c2ccco2)C(=O)/C(=C/c2ccco2)C1 (stereo unspecified) | - | 20µM | 9.28µM | . | -
CC(=O)c1cccc(Nc2ncnc3ccc(Br)cc23)c1 | 5.86µM | - | - | - | -
O=C(CN1CCCC1)Nc1ccc(Br)cc1[N+](=O)[O-] | - | - | ? | - | -
CCCCCc1cc(=O)oc2c(C(CCN(CC)CC)c3ccc(OC)cc3)c(OC)cc(OC)c12 (stereo unspecified) | 3.3µM | - | 1.9µM | - | -
Cc1ccc(C)c(S(=O)(=O)N2CCN(C(=O)c3cncc(Br)c3)CC2)c1 | ? | - | - | - | -
Cc1ccc(/C=C/C(=O)c2ccccc(=O)c2O)cc1C | 8.3µM | 32µM | 9.3µM | - | -
CCCC(C)(C)C(=O)N1CCC1(C)C(=O)NS(=O)(=O)c1ccc(Cl)cc1 (stereo unspecified) | . | . | . | - | .
COC(=O)c1sccc1-c1ccc(C(N)=O)o1 | - | 50µM | - | . | -
CCCN1C(=O)/C(=C/c2ccc(C)s2)SC1=Nc1ccc(OC)cc1 | - | - | ? | - | -
O=C(c1ccco1)N1CCN(C2CC(=O)N(c3ccc4c(c3)OCO4)C2=O)CC1 (stereo unspecified) | - | - | . | - | -
CCCOc1ccc(/C=C2\SC(N)=NC2=O)cc1OC | - | - | - | - | -
Cc1onc(-c2c(F)cccc2Cl)c1C(=O)NCc1ccco1 | - | - | 1.47µM | - | ?
O=C(Nc1cccc([N+](=O)[O-])c1)Nc1ccc2c(c1)OCCO2 | - | . | - | - | -
Cc1ccc(C=C2C(=O)c3ccccc3C2=O)s1 | . | - | 11.7µM | ? | -
COc1ccc(/C=C/CN2CCN(CC(C)C)C(CCO)C2)cc1 (stereo unspecified) | ? | - | 4.1µM | - | -
COc1ccc(CCN2C(=O)N(c3ccc(F)cc3)C(=O)C2CC(=O)Nc2ccccc2)cc1 (stereo unspecified) | . | - | . | . | .
CCN1C(=O)/C(=C/c2cccs2)N(C)C1=S | . | - | 1.7µM | - | -
CCc1nn2c(=O)c(S(=O)(=O)Nc3ccc(OC)c(Cl)c3)c(C)nc2s1 | . | - | . | . | .
COc1ccc(NC(=O)c2cccc(S(=O)(=O)N3CCCCC3)c2)c(OC)c1 | - | - | 2.9µM | - | -
